Where “and” joins values, the source holds several entries; their conditions need not be identical. Equal values may be shown once. Inconclusive results are not listed. Unmarked numbers belong to inactive results. Calls of active or inactive are those of the source. Unless noted, the call rests on the fitted dose curve; in most records, active means well fitted activation curve with a large enough effect; inconclusive means small, poorly fitted or top-dose-only effect; inactive means no such curve, though single readings can be large or run the other way.
These compounds were tested against Cellular tumor antigen p53 (Homo sapiens) (UniProt P04637) (assay: Primary qHTS for small molecule compounds that upregulate eGFP-tagged delta133p53alpha (in N-terminal) cells. (AID 2060322; further: nearly all actives have a fitted effect of over 75% in size; further: potency means the concentration at half of the fitted maximal effect;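 on activation: 0% = DMSO vehicle and 100% = reference activator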)). Details: NCI-H358 eGFP-delta133p53alpha fluorescence, 24 h; activation: stronger effect = higher value.
Cellular tumor antigen p53 (Homo sapiens), sequence (P04637 whole entry, looked up): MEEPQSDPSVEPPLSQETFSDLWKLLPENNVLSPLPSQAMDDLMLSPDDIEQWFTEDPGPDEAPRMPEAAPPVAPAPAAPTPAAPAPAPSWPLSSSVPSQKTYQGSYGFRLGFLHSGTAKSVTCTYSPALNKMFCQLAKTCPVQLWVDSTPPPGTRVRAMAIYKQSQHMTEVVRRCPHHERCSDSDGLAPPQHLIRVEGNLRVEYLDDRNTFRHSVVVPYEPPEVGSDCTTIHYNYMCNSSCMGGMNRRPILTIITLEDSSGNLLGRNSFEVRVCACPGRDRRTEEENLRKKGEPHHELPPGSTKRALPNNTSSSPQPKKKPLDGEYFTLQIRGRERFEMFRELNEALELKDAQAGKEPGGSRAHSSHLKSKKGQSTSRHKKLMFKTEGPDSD
How it was run: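 NCI-H358 cells pre-induced 24 h with 10 ng/ml doxycycline to express N-terminal eGFP-delta133p53alpha, then dosed 24 h at 37C without doxycycline; fixed, Hoechst-stained, GFP intensity by laser scanning cytometry, normalized to DMSO (0%) and 57.5 uM 5-azacytidine (100%).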

Structure (SMILES)	activation	Potency
CN1CCN(CCCN2c3ccccc3Sc3ccc(C(F)(F)F)cc32)CC1	-19.8% and -3.33% and -47.4%	–
NC(Cc1c[nH]c2ccccc12)C(=O)NC(CCC(=O)O)C(=O)O (stereo unspecified)	-0.955%	–
Nc1cc(Cl)c(NC2=NCCN2)c(Cl)c1	-1.06%	–
NC(N)=NCCC[C@H](NC(=O)c1sccc1NS(=O)(=O)c1cccc2nsnc12)C(=O)O	-11.5%	–
COc1cc2c3c(cc4ccccc4c3c1O)NC2=O	-8.93%	–
CN(C)CCCN1c2ccccc2CCc2ccc(Cl)cc21	5.09% and -16.2%	–
Clc1ccc(C(c2ccccc2Cl)C(Cl)Cl)cc1 (stereo unspecified)	18.6% and -1.36% and 29.2%	–
Cn1c(=O)c(-c2c(Cl)cccc2Cl)cc2cnc(Nc3ccc(N4CCOCC4)cc3)nc21	-42.1%	–
CC1=C(/C=C/C(C)=C/C=C/C(C)=C/C(=O)Nc2ccc(O)cc2)C(C)(C)CCC1	-39.3%	–
N#Cc1ccc(C(=O)N2CCC3(CC2)N=C(N)c2c(F)ccc(F)c2N3)cn1	6.21%	–
OC[C@H]1O[C@@H](n2cnc3c2NC=NC[C@H]3O)C[C@@H]1O	-7.16%	–
Cc1c(OCC(F)(F)F)ccnc1CS(=O)c1nc2ccccc2[nH]1 (stereo unspecified)	8.47% and 28.3%	–
Nc1c2c(nc3ccccc13)CCCC2	-15.6% and 9.21% and -7.03%	–
CCCCC1CCN(CCCN2C(=O)CCc3ccccc32)CC1	-5.25%	–
CN(C)CCCN1c2ccccc2Sc2ccc(C(F)(F)F)cc21	25.1% and 58.3%	–
CCN(CC)c1ncnc2c1ncn2[C@@H]1O[C@H](COP(=O)(O)OP(=O)(O)C(Br)(Br)P(=O)(O)O)[C@@H](O)[C@H]1O	-18.4%	–
CCOC(=O)C1=C(C)NC(C)=C(C(=O)OCC)C1c1c(F)c(F)c(F)c(F)c1F	26.5%	–
O=c1c(O)c(-c2ccc(O)c(O)c2)oc2cc(O)cc(O)c12	-2.54% and -9.6% and 3.95%	–
NC(=NCc1ccccc1)NC(=O)c1nc(Cl)c(N)nc1N	0.24% and 2.72%	–
O=c1[nH]c2cccc(N3CCN(Cc4ccc(-c5ccccc5)cc4)CC3)c2o1	-3.82%	–
O=C(Nc1nc2ccccc2n1CCN1CCOCC1)c1cccc([N+](=O)[O-])c1	5.07% and -24.4%	–
Cc1cccc(-c2[nH]ncc2-c2ccc3ncccc3n2)n1	39.6% and -70.9%	–
COc1cc(O)c2c(c1)C1OC1C[C@H](O)[C@H](O)C(=O)/C=C\C[C@H](C)OC2=O (stereo partly specified)	–	21.3 µM (active)
NC(=O)c1ccc2[nH]ccc2c1	3.04%	–
c1ccc2c(c1)CCC[C@H]2Nc1nc2ccccc2[nH]1	27.9%	–
COC(=O)C1=C(C)NC(C)=C(C(=O)OC(C)(C)CN(C)CCC(c2ccccc2)c2ccccc2)C1c1cccc([N+](=O)[O-])c1 (stereo unspecified)	17.5%	–
C#CC(=O)N(c1ccc(OC)cc1OC)C(C(=O)NCC(=O)OCC)c1cccs1 (stereo unspecified)	–	7.57 µM (active)
Oc1ccc(/C=C/c2cc(O)cc(O)c2)cc1	1.67% and -36.3%	–
COc1ccccc1OCCNCC(O)COc1cccc2[nH]c3ccccc3c12 (stereo unspecified)	23.9% and -57.4%	–

The compounds below were run against Aldehyde dehydrogenase, mitochondrial (Homo sapiens) (UniProt P05091) (assay: qHTS for Inhibitors of the Aldehyde Dehydrogenase Family (ALDH2) Validation screens (AID 2061302; active means well fitted inhibition curve with a large enough effect; title and protocol of this record describe different tests;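 further: plate controls were DMSO vehicle for no effect and maximal DPI positive control response for full effect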)). Details: ALDH inhibition qHTS; series mostly up to 42.6 µM; activity change, negative = inhibition: at the top concentration.

Structure (SMILES)	activity change, negative = inhibition [%]
CCCCC1C(=O)N(c2ccccc2)N(c2ccccc2)C1=O	-26.3
NC(CO)C(=O)NNCc1ccc(O)c(O)c1O (stereo unspecified)	62.9
OCCN1CCN(CCCN2c3ccccc3Sc3ccc(C(F)(F)F)cc32)CC1	-9.99
COc1cc2nc(N3CCN(C(=O)c4ccco4)CC3)nc(N)c2cc1OC	-9.56
Nc1nc2ccc(OC(F)(F)F)cc2s1	-10.6
COc1cc2nc(N3CCN(C(=O)C4COc5ccccc5O4)CC3)nc(N)c2cc1OC (stereo unspecified)	11.3
CNCCC=C1c2ccccc2CCc2ccccc21	0.272
CN1CCN(CCCN2c3ccccc3Sc3ccc(C(F)(F)F)cc32)CC1	14.1
Nc1cc(Cl)c(NC2=NCCN2)c(Cl)c1	-0.938
CN(C)CCCN1c2ccccc2CCc2ccc(Cl)cc21	18
Clc1ccc(C(c2ccccc2Cl)C(Cl)Cl)cc1 (stereo unspecified)	-1.03
Cn1c(=O)c(-c2c(Cl)cccc2Cl)cc2cnc(Nc3ccc(N4CCOCC4)cc3)nc21	-23.5
CC1=C(/C=C/C(C)=C/C=C/C(C)=C/C(=O)Nc2ccc(O)cc2)C(C)(C)CCC1	-2.65
Cc1c(OCC(F)(F)F)ccnc1CS(=O)c1nc2ccccc2[nH]1 (stereo unspecified)	-2.13
Nc1c2c(nc3ccccc13)CCCC2	-2.55
CN(C)CCCN1c2ccccc2Sc2ccc(C(F)(F)F)cc21	1.72
CCN(CC)c1ncnc2c1ncn2[C@@H]1O[C@H](COP(=O)(O)OP(=O)(O)C(Br)(Br)P(=O)(O)O)[C@@H](O)[C@H]1O	0.436
CCOC(=O)C1=C(C)NC(C)=C(C(=O)OCC)C1c1c(F)c(F)c(F)c(F)c1F	2.21
O=c1c(O)c(-c2ccc(O)c(O)c2)oc2cc(O)cc(O)c12	-3.84
NC(=NCc1ccccc1)NC(=O)c1nc(Cl)c(N)nc1N	-2.03
O=C(Nc1nc2ccccc2n1CCN1CCOCC1)c1cccc([N+](=O)[O-])c1	-10.6
Cc1cccc(-c2[nH]ncc2-c2ccc3ncccc3n2)n1	7.34
NC(=O)c1ccc2[nH]ccc2c1	7.07
c1ccc2c(c1)CCC[C@H]2Nc1nc2ccccc2[nH]1	-0.411
COC(=O)C1=C(C)NC(C)=C(C(=O)OC(C)(C)CN(C)CCC(c2ccccc2)c2ccccc2)C1c1cccc([N+](=O)[O-])c1 (stereo unspecified)	-13.7
Oc1ccc(/C=C/c2cc(O)cc(O)c2)cc1	-11.1
COc1ccccc1OCCNCC(O)COc1cccc2[nH]c3ccccc3c12 (stereo unspecified)	-5.86
